From publication PMC11066047

Key:
[1] = target: Heat shock protein homolog SSE1 (UniProt P32589); experiment: cross-link between two proteins; cross-linking mass spectrometry
[2] = target: Heat shock protein homolog SSE2 (UniProt P32590); experiment: as above
[3] = target: Isocitrate dehydrogenase [NAD] subunit 1, mitochondrial (UniProt P28834); experiment: as above
[4] = target: Large ribosomal subunit protein eL30 (UniProt P14120); experiment: as above
[5] = target: Small ribosomal subunit protein eS7A (UniProt P26786); experiment: cross-link between two proteins
[6] = target: Large ribosomal subunit protein eL31A (UniProt P0C2H8); experiment: cross-link between two proteins; cross-linking mass spectrometry
[7] = target: Large ribosomal subunit protein eL32 (UniProt P38061); experiment: as above
[8] = target: Ribosome biogenesis protein ALB1 (UniProt P47019); experiment: as above
Zuotin = Zuotin (UniProt P32527); experiment: as above
[9] = target: Large ribosomal subunit protein eL38 (UniProt P49167); experiment: as above
[10] = target: Large ribosomal subunit protein eL6A (UniProt Q02326); experiment: as above
[11] = target: Large ribosomal subunit protein eL8B (UniProt P29453); experiment: as above
Sequence of Large ribosomal subunit protein eL8B (P29453 whole entry): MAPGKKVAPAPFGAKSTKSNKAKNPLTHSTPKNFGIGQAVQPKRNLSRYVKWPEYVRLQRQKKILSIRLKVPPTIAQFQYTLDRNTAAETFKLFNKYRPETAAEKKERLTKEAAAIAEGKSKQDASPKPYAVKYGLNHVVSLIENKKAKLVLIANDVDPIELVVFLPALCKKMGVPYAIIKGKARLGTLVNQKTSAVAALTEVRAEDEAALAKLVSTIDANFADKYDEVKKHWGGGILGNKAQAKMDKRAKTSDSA

Pescadillo homolog = Pescadillo homolog (UniProt P53261); experiment: as above
Sequence of Pescadillo homolog (P53261 whole entry): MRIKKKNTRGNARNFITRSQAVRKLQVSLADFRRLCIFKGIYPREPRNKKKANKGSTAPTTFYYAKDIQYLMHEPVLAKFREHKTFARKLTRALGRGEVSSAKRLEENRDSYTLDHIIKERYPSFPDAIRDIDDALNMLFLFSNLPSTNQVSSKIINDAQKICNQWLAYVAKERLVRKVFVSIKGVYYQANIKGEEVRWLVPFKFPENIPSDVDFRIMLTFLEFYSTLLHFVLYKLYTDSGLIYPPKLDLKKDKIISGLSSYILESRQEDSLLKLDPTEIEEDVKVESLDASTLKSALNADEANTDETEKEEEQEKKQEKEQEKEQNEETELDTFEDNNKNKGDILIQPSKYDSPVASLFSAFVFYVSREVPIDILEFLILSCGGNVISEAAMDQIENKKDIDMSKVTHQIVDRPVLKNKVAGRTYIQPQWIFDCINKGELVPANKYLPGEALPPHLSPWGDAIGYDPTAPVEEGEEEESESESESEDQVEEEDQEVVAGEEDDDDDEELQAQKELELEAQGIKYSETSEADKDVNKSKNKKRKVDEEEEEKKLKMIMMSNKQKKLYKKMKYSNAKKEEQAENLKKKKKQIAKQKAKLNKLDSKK

[12] = target: Proteasome-interacting protein CIC1 (UniProt P38779); experiment: as above
[13] = target: Large ribosomal subunit protein uL13B (UniProt P26785); experiment: as above
[14] = target: Large ribosomal subunit protein uL4A (UniProt P10664); experiment: as above
[15] = target: Large ribosomal subunit protein uL4B (UniProt P49626); experiment: as above
[16] = target: Mitochondrial import inner membrane translocase subunit TIM14 (UniProt Q07914); experiment: as above
[17] = target: NET1-associated nuclear protein 1 (UniProt Q02931); experiment: cross-link between two proteins
Sequence of NET1-associated nuclear protein 1 (Q02931 whole entry): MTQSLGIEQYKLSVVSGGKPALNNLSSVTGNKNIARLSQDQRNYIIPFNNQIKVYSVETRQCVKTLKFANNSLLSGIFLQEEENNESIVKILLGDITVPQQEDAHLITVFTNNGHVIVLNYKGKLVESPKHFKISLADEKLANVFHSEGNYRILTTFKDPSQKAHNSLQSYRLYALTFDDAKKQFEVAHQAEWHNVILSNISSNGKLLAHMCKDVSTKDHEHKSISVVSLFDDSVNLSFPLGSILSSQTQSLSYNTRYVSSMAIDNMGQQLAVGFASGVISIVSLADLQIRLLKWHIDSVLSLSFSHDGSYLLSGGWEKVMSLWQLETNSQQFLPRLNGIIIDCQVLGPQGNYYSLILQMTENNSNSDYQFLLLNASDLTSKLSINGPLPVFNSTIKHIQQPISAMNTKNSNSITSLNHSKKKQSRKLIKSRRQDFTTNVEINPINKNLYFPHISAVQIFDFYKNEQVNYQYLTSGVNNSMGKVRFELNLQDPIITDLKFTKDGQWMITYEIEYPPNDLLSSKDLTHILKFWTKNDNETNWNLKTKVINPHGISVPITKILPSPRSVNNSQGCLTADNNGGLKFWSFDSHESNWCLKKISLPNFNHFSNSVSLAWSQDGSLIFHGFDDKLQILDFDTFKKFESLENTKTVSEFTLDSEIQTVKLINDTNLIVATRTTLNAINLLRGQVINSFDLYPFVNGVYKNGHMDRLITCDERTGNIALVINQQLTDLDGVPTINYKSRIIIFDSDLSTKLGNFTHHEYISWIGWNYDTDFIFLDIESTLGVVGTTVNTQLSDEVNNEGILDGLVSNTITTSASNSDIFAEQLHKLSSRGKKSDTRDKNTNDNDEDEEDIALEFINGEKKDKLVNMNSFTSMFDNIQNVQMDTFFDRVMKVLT

[18] = target: Nucleolar complex protein 14 (UniProt Q99207); experiment: cross-link between two proteins
[19] = target: Ribosomal RNA-processing protein 12 (UniProt Q12754); experiment: cross-link between two proteins
Nucleolar protein 56 = Nucleolar protein 56 (UniProt Q12460); experiment: cross-link between two proteins
Nucleolar protein 58 = Nucleolar protein 58 (UniProt Q12499); experiment: cross-link between two proteins; cross-linking mass spectrometry
Prohibitin-2 = Prohibitin-2 (UniProt P50085); experiment: as above
[20] = target: Proteasome subunit alpha type-2 (UniProt P23639); experiment: as above
Sequence of Proteasome subunit alpha type-2 (P23639 whole entry): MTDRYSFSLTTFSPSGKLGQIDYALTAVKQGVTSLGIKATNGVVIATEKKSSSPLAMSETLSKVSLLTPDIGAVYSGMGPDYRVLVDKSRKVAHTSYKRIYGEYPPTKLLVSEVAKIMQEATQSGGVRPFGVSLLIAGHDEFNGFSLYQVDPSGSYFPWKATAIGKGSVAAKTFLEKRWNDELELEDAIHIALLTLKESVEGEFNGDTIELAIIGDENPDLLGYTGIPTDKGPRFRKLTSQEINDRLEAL

[21] = target: Proteasome subunit beta type-3 (UniProt P25451); experiment: as above
Sequence of Proteasome subunit beta type-3 (P25451 whole entry): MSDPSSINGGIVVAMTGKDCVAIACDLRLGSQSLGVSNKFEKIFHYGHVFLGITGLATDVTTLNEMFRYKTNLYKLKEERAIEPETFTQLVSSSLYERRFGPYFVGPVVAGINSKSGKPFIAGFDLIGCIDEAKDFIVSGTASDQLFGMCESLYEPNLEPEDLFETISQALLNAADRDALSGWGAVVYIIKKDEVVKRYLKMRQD

[22] = target: Proteasome subunit alpha type-3 (UniProt P23638); experiment: as above
[23] = target: Proteasome subunit alpha type-6 (UniProt P40302); experiment: as above
[24] = target: Protein transport protein SBH2 (UniProt P52871); experiment: as above
[25] = target: Ribosome biogenesis protein BMS1 (UniProt Q08965); experiment: cross-link between two proteins
[26] = target: Ribosome biogenesis protein MAK21 (UniProt Q12176); experiment: cross-link between two proteins; cross-linking mass spectrometry
Sequence of Ribosome biogenesis protein MAK21 (Q12176 whole entry): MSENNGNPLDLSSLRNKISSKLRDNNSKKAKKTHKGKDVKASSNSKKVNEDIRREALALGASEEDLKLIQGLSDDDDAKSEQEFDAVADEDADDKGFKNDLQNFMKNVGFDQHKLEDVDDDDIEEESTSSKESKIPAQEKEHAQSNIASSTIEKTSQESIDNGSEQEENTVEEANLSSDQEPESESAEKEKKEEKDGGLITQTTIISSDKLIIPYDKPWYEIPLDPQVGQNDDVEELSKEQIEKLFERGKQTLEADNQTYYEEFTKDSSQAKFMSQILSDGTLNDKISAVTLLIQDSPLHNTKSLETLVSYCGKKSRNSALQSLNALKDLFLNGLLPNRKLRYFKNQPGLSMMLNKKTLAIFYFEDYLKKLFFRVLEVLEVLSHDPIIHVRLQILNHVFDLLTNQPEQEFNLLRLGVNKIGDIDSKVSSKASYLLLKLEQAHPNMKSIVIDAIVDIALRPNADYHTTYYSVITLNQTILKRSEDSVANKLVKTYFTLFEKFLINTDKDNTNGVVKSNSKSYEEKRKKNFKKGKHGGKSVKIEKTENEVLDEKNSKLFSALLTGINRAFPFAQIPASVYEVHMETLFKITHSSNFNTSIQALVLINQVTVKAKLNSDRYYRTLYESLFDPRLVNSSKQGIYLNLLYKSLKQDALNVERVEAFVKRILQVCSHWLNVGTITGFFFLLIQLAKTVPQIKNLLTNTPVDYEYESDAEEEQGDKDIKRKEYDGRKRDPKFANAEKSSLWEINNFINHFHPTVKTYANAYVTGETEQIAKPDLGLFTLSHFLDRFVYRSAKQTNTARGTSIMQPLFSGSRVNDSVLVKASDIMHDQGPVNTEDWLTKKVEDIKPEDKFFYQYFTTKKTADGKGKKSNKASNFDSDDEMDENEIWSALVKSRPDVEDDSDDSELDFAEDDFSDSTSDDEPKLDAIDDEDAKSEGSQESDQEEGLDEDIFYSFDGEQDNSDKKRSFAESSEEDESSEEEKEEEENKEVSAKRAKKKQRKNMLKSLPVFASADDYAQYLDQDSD

[27] = target: Ribosome biogenesis protein YTM1 (UniProt Q12024); experiment: as above
Sequence of Ribosome biogenesis protein YTM1 (Q12024 whole entry): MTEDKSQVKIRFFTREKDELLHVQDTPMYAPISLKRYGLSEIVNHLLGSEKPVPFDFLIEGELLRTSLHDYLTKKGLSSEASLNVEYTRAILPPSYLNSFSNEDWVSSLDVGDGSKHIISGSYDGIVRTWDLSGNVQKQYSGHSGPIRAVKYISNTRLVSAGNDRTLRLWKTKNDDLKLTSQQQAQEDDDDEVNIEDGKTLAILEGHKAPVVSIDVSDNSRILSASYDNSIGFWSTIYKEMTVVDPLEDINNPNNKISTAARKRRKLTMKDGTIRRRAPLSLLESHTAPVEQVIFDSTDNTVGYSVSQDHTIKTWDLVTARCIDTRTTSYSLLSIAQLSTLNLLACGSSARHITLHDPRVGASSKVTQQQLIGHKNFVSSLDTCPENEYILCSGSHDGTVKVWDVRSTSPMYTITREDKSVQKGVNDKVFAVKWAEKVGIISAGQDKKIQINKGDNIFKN

RuvB-like protein 2 = RuvB-like protein 2 (UniProt Q12464); experiment: as above
[28] = target: Small ribosomal subunit protein RACK1 (UniProt P38011); experiment: as above
[29] = target: Small ribosomal subunit protein uS10 (UniProt P38701); experiment: as above
[30] = target: Small ribosomal subunit protein uS5 (UniProt P25443); experiment: as above
Sequence of Small ribosomal subunit protein uS5 (P25443 whole entry): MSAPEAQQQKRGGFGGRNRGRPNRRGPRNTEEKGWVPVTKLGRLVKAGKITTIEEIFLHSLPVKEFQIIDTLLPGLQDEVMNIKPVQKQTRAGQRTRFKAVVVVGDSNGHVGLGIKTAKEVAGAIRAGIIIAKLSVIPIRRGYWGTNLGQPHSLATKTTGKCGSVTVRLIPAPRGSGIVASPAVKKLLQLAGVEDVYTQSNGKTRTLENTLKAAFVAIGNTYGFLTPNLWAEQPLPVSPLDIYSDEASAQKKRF

[31] = target: Small ribosomal subunit protein eS12 (UniProt P48589); experiment: as above
[32] = target: Small ribosomal subunit protein eS25A (UniProt Q3E792); experiment: as above
[33] = target: Small ribosomal subunit protein eS28A (UniProt Q3E7X9); experiment: cross-link between two proteins
Sequence of Small ribosomal subunit protein eS28A (Q3E7X9 whole entry): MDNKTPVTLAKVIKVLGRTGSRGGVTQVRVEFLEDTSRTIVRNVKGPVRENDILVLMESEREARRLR

[34] = target: Small ribosomal subunit protein uS11B (UniProt P39516); experiment: cross-link between two proteins; cross-linking mass spectrometry
[35] = target: Small ribosomal subunit protein uS7 (UniProt P26783); experiment: as above
[36] = target: Succinate--CoA ligase [ADP-forming] subunit alpha, mitochondrial (UniProt P53598); experiment: as above
[37] = target: U3 small nucleolar RNA-associated protein 12 (UniProt Q12220); experiment: as above
Sequence of U3 small nucleolar RNA-associated protein 12 (Q12220 whole entry): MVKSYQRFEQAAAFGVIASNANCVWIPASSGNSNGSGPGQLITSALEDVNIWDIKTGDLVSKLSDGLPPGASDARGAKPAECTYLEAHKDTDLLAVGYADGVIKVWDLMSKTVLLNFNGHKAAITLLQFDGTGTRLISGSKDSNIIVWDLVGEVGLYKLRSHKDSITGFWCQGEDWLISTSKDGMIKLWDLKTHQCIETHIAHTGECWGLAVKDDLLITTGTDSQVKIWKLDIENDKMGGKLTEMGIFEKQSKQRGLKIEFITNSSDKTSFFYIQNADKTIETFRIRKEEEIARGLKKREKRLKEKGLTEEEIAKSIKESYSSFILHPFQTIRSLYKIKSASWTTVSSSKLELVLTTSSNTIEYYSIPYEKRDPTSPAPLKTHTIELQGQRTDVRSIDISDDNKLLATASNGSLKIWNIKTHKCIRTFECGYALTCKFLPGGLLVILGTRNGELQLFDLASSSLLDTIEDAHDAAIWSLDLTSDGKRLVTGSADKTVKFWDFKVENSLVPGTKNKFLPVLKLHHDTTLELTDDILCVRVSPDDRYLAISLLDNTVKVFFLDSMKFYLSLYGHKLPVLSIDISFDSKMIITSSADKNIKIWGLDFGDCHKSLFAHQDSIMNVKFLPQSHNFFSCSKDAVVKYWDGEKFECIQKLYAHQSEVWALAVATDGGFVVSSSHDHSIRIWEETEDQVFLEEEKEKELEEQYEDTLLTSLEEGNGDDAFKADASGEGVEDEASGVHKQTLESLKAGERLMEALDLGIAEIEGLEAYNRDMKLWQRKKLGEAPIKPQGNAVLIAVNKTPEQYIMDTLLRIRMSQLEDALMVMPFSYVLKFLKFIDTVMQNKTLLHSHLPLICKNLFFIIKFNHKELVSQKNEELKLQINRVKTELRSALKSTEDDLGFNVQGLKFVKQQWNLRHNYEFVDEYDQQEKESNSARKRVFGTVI

[38] = target: U3 small nucleolar RNA-associated protein 15 (UniProt Q04305); experiment: as above
[39] = target: U3 small nucleolar RNA-associated protein 16 (UniProt Q08492); experiment: cross-link between two proteins
[40] = target: U3 small nucleolar RNA-associated protein 21 (UniProt Q06078); experiment: cross-link between two proteins
[41] = target: U3 small nucleolar RNA-associated protein 22 (UniProt P53254); experiment: cross-link between two proteins

Heat shock protein SSA1, P10591
listed as a hit [1]: yes | listed as a hit [2]: yes

Isocitrate dehydrogenase [NAD] subunit 2, mitochondrial, P28241
listed as a hit [3]: yes

Small ribosomal subunit protein uS15, P05756
listed as a hit [4]: yes | listed as a hit [5]: yes

Large ribosomal subunit protein uL22A, P05740
listed as a hit [6]: yes | listed as a hit [7]: yes | listed as a hit [8]: yes | listed as a hit (Zuotin): yes

Large ribosomal subunit protein eL22A, P05749
listed as a hit [9]: yes

Large ribosomal subunit protein eL32, P38061
listed as a hit [10]: yes

Large ribosomal subunit protein eL8A, P17076
listed as a hit [11]: yes | listed as a hit (Pescadillo homolog): yes | listed as a hit [12]: yes

Large ribosomal subunit protein eL27A, P0C2H6
listed as a hit [11]: yes

Large ribosomal subunit protein uL3, P14126
listed as a hit [13]: yes

Large ribosomal subunit protein uL30A, P05737
listed as a hit [14]: yes | listed as a hit [15]: yes

Mitochondrial import inner membrane translocase subunit TIM16, P42949
listed as a hit [16]: yes

U3 small nucleolar RNA-associated protein 10, P42945
listed as a hit [17]: yes

U3 small nucleolar RNA-associated protein 8, P53276
listed as a hit [17]: yes

Essential nuclear protein 1, P38333
listed as a hit [18]: yes | listed as a hit [19]: yes

rRNA 2'-O-methyltransferase fibrillarin, P15646
listed as a hit (Nucleolar protein 56): yes | listed as a hit (Nucleolar protein 58): yes

Large ribosomal subunit protein eL8B, P29453
listed as a hit (Pescadillo homolog): yes | listed as a hit [12]: yes

Prohibitin-1, P40961
listed as a hit (Prohibitin-2): yes

Proteasome subunit alpha type-1, P21243
listed as a hit [20]: yes

Proteasome subunit alpha type-3, P23638
listed as a hit [20]: yes | listed as a hit [21]: yes

Proteasome subunit beta type-4, P22141
listed as a hit [22]: yes | listed as a hit [21]: yes

Probable proteasome subunit alpha type-7, P21242
listed as a hit [23]: yes

Sec sixty-one protein homolog, P38353
listed as a hit [24]: yes

rRNA processing protein RCL1, Q08096
listed as a hit [25]: yes

Nucleolar complex protein 2, P39744
listed as a hit [26]: yes

rRNA biogenesis protein RRP5, Q05022
listed as a hit [26]: yes

Pescadillo homolog, P53261
listed as a hit [27]: yes

Ribosome biogenesis protein ERB1, Q04660
listed as a hit [27]: yes

RuvB-like protein 1, Q03940
listed as a hit (RuvB-like protein 2): yes

Small ribosomal subunit protein uS3, P05750
listed as a hit [28]: yes | listed as a hit [29]: yes | listed as a hit [30]: yes

Ubiquitin-ribosomal protein eS31 fusion protein, P05759
listed as a hit [31]: yes

Small ribosomal subunit protein uS7, P26783
listed as a hit [32]: yes | listed as a hit [33]: yes

Small ribosomal subunit protein eS26A, P39938
listed as a hit [33]: yes

Small ribosomal subunit protein eS1B, P23248
listed as a hit [34]: yes

Small ribosomal subunit protein eS21A, P0C0V8
listed as a hit [30]: yes

Small ribosomal subunit protein eS28B, P0C0X0
listed as a hit [35]: yes

Succinate--CoA ligase [ADP-forming] subunit beta, mitochondrial, P53312
listed as a hit [36]: yes

U3 small nucleolar RNA-associated protein 21, Q06078
listed as a hit [37]: yes

U3 small nucleolar RNA-associated protein 13, Q05946
listed as a hit [37]: yes

NET1-associated nuclear protein 1, Q02931
listed as a hit [38]: yes

U3 small nucleolar RNA-associated protein 5, Q04177
listed as a hit [38]: yes

Nucleolar complex protein 4, Q06512
listed as a hit [39]: yes

Periodic tryptophan protein 2, P25635
listed as a hit [40]: yes

Ribosomal RNA-processing protein 7, P25368
listed as a hit [41]: yes
